# DT40 TDP1 no CPT: qHTS for Inhibitors of human tyrosyl-DNA phosphodiesterase 1 (TDP1): qHTS in cells in absence of CPT | DT40 Tdp1-/- hTDP1 cells, no CPT, ATP luminescence, 48 h | Potency, µM (highest dose often 46.2 µM), inactives show at the top dose activity change, negative = growth inhibition, most hits filed as inhibitors | hit rate 15% among 420,000; note: potency is the fitted concentration of half-maximal effect; nearly all actives have a fitted effect of over 55% in size
#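 Camptothecin absent (DMSO only). Human TDP1-complemented DT40 knockout cells, 400 cells/well, 37 °C for minimum 48 hr; ATP measured via CellTiter-Glo, 30 min dark incubation, luminescence.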
# ELG1 DNA repair: blocks ELG1-dependent DNA repair in HEK293T cells | HEK293T ELG1-luciferase reporter, luminescence, 16 h; DNA damage induced by 5-fluorouridine | Potency, µM (titrated, usually from 46.1 µM), for inactives: at the highest dose activity change, negative = inhibition, usual class: inhibitors | hit rate 2.3% among 330,000 | AID 504467; note: potency is the fitted concentration of half-maximal effect; nearly all actives have a fitted effect of over 55% in size
#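 Reporter activity after DNA damage by 5-fluorouridine is monitored. Compound-treated cells incubate 16 hr at 37 °C, then ONE-Glo is added for 30 min before luminescence reading.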
# DT40 TDP1 CPT: DT40-hTDP1 cell growth loss with CPT | chicken DT40 Tdp1-/-;hTDP1 cells + 20 nM CPT, ATP luminescence, 48 h | Potency, µM (doses to about 46.2 µM), for the others: at the highest dose activity change, negative = growth inhibition, usual class: inhibitors | hit rate 12% among 420,000; note: potency is the fitted concentration of half-maximal effect; nearly all actives have a fitted effect of over 55% in size
#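 Cell growth measured by CellTiter-Glo luminescence after a minimum 48 h, 37 C compound exposure with 20 nM CPT in Tdp1-knockout DT40 cells stably expressing hTDP1, seeded 400/well; qHTS titration format.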
# IL1B secr inh: blocks inflammasome-driven IL-1 beta release | THP-1 LPS/ATP IL-1B secretion, AlphaLISA, 16 h; active compounds read low | hit rate 4.7% among 360,000 | activity change, % at 57.5 µM; in the data active = activity change below about -50%; inconclusive = mostly about -30% to -49%
#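 THP-1 cells pretreated 1 hr with compounds (up to 57.5 uM final), then stimulated with LPS (250 ng/mL final) plus ATP (1.25 mM final); secreted IL-1B measured by AlphaLISA after 16 hr, decreased signal indicating inhibition.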
# VP16 counter: inhibits Gal4-VP16 luciferase reporter, ROR gamma counter-screen; Drosophila S2 Gal4-VP16 UAS-luciferase, luminescence, 20 h; Potency, µM (highest dose often 53.6 µM), for the others: top-dose activity, negative = inhibition, actives largely listed as inhibitors; hit rate 3.5% among 310,000;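 note: Gal4-VP16 expression switched on by copper sulfate through the metallothionein promoter; potency is the fitted concentration of half-maximal effect; nearly all actives have a fitted effect of over 50% in size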
# RORg inh: ROR gamma (mouse) transcription inhibition; AID 2551; Potency, µM (series often up to 53.6 µM), without a hit: at the highest dose activity change, negative = inhibition, most hits filed as inhibitors; P51450; hit rate 5.4% among 310,000; Drosophila S2 Gal4-RORgamma UAS-luciferase reporter, 20 h; note: potency is the fitted concentration of half-maximal effect; nearly all actives have a fitted effect of over 60% in size
# Target sequence (P51450 whole entry, looked up, the tested form may be a part): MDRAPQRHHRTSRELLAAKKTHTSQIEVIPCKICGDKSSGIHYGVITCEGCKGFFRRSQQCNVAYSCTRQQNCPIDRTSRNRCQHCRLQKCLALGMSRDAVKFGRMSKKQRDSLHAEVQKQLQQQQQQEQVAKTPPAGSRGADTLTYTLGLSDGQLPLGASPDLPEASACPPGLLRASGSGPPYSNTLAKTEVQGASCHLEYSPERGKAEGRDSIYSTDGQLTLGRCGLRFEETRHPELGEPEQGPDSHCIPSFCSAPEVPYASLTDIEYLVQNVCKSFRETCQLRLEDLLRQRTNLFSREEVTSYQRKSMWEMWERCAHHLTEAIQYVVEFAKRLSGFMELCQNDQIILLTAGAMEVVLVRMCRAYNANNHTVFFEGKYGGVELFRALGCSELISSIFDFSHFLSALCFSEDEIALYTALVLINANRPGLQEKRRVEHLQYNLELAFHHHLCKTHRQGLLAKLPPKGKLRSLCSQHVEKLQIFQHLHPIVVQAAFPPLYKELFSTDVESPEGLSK
#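 ROR gamma transcriptional activity was tracked as Gal4-UAS luciferase output in stably transfected Drosophila Schneider cells, with compound added 1 hr before 700 uM copper sulfate induction and a 20 hr ambient-temperature incubation.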
# The depositor's hits bear a star; ? = inconclusive; . = not tested or not shown; [ ] = dose if it differs, or a comment. Rows were chosen to be rich in hits. Some 21% of all compounds tested hit in one or more screens of this group. Unless noted, calls come from the whole dose curve; as a rule, active = well fitted curve in the direction sought with a large enough effect; inconclusive = small, poorly fitted or top-dose-only effect, or another doubt; inactive = no such curve, though single readings can be large; an effect the other way counts as inactive or inconclusive. % is set by controls: 0 for no effect and ±100 for the full control effect.
SMILES,DT40 TDP1 no CPT,ELG1 DNA repair,DT40 TDP1 CPT,IL1B secr inh,VP16 counter,RORg inh
CN(C)c1ccc(NC(=O)CSc2nc3ccccc3c(=O)n2C2CCCCC2)cc1,18µM*,-25%,?,-51*,-3%,-15%
CCCOc1ccc(Cl)cc1/C=C1/C(=O)ON=C1C,?,?,29µM*,4,1%,-2%
CN(C)S(=O)(=O)c1ccc(N2CCCC2)c(C(=O)N2CCN(S(=O)(=O)c3ccccc3F)CC2)c1,-23%,2%,?,-17,.,.
CCOC(=O)C(=CNc1ccccc1Cl)C(=O)OCC,?,-9%,-18%,-27,-10%,29%
CC(=O)N1CCN(S(=O)(=O)c2cccc(C(=O)Nc3ccc(F)c(F)c3)c2)CC1,?,?,?,30,-2%,?
C=CCn1c(NC(=O)c2ccccc2Cl)c(C#N)c2nc3ccccc3nc21,21µM*,?,16µM*,-60*,?,?
COCc1ccc(C(=O)Nc2cccc(S(=O)(=O)N(C)c3ccccc3)c2)cc1,18µM*,18µM*,18µM*,-13,.,.
COc1ccc(CCC(=O)NC2CCC(C)CC2)cc1 (configuration not stated),-13%,12%,2%,-5,0%,0%
Cc1cccc(NC(=O)c2sc3nc(-c4ccccc4)cn3c2C)n1,?,18µM*,?,-59*,-4%,-7%
O=C(O)c1cccc(COc2ccc3c(c2)CCC3)c1,-10%,?,-7%,14,6%,0%
O=C(O)COc1ccc(Nc2ccccc2)cc1,-10%,2%,0%,1,3%,-19%
COC(=O)CC1C(=O)NCCN1C(=S)NC(=O)C(c1ccccc1)c1ccccc1 (configuration not stated),-24%,-3%,16%,9,16µM*,10µM*
COc1cc(CNc2ncnc3c2ncn3[C@H]2CN(Cc3cccc(C(F)(F)F)c3)C[C@@H](COC(C)=O)O2)cc(OC)c1OC,?,.,?,0,.,.
O=C(N/N=C/C=C/c1ccco1)c1ccccc1Cl,16µM*,?,?,-10,-30%,?
COc1ccc(-c2nnc(SC(C)C(=O)NCc3ccc4c(c3)OCO4)n2Cc2ccco2)cc1 (configuration not stated),15µM*,-16%,?,-14,2%,23%
O=C(N/N=C/c1ccc(N2CCOCC2)s1)c1ccc(O)cc1,-25%,.,-15%,?,.,.
COc1ccccc1NC(=O)Cn1c(=O)n(Cc2nc(-c3ccccc3)no2)c(=O)c2ccccc21,?,.,-28%,.,.,.
N#Cc1nc(-c2ccc(OCc3ccccc3Cl)cc2)oc1N1CCC(C(N)=O)CC1,-29%,.,-4%,.,.,.
Cc1cc(C)cc(C(=O)NC(=S)Nc2ccc3c(c2)OCCO3)c1,?,?,16µM*,-16,3.2µM*,?
COC(=O)CCNC(=O)N1CCN(c2nnc(C)c3c(C)n(-c4ccccc4)nc23)CC1,-14%,.,-2%,.,.,.
CSc1nnc(Cn2c(=O)sc3ccccc32)n1-c1ccccc1,21µM*,-3%,21µM*,24,8%,21%
Cc1oc2c(c(C)cc3oc(=O)c(CC(=O)NCCc4ccc(Cl)cc4)c(C)c32)c1C,2%,.,8%,.,.,.
CSc1ccc(C2C(C#N)=C(N)N(c3ccccc3)C3=C2C(=O)CCC3)cc1 (configuration not stated),-28%,-8%,-13%,-6,11%,-14%
Cc1ccc(-c2nnc(Oc3cccc(C)c3)c3ccccc23)cc1,?,?,?,-75*,0%,-2%
Clc1ccc(C2[C@H]3CN(Cc4ccc(-c5ccccc5)cc4)[C@H](c4ccccc4)C34CC2(c2cccnc2)C4)cn1 (some centres not stated),.,-14%,.,.,2%,-16%
SMILES,DT40 TDP1 no CPT,ELG1 DNA repair,DT40 TDP1 CPT,IL1B secr inh,VP16 counter,RORg inh
Cc1cccc(C)c1NC(=S)NC(C)(C)CO,-4%,1%,-2%,5,3%,-39%
CCN(CC)S(=O)(=O)c1cccc(-c2nnc(SC(C)C(=O)NCCC3=CCCCC3)o2)c1 (configuration not stated),26µM*,23µM*,?,-24,2%,-25%
Cc1cccc(-c2cc3nc(C)cc(C)n3n2)c1,?,?,1%,56,-14%,-37%
O=C(Nc1ccccc1C(=O)N1CCN(Cc2ccccc2)CC1)c1ccc(F)cc1,?,-8%,-17%,-3,-5%,-1%
Cc1cccnc1C(NC(=O)C1CCN(Cc2ccc(Cl)cc2)CC1)c1ccccc1 (configuration not stated),16µM*,.,16µM*,?,.,.
Cc1ccc(Nc2nc(NCCCN3CCOCC3)nc(N)c2[N+](=O)[O-])cc1C,18µM*,?,?,-3,-13%,-13%
Cc1cc(C)nc(NC2=NCCN2C(=O)NC2CCCCC2)n1,16µM*,0%,?,16,12%,-28%
Cc1ccc(NC2CCCN(C(=O)c3cc(C(C)C)nn3C)C2)cc1C (configuration not stated),-14%,.,-15%,28,.,.
CCOc1ccc2nc(NC(=O)CCn3cccc3)sc2c1,-2%,?,-9%,-11,?,5µM*
C#C[C@@]1(O)CC[C@@H]2[C@@H]3CCC4=C(CCC(=O)C4)[C@H]3CC[C@]21C,.,.,.,.,1%[17 µM],19%[2.98 µM]
Cc1ccc(NC(=O)c2ccc(CNS(=O)(=O)c3ccc4c(c3)C(C)(C)C(=O)N4C)cc2)cc1C,12µM*,.,15µM*,.,.,.
